# ChEMBL document CHEMBL3988442, “University of Dundee, Small-Polar-MMV Screening Library” (2021)
# For some of these results: Potency and affinity values are given separately.
# Tests used:
# Parameters in all cases: scale not given: direction of the effect not stated beside the values
# [1] = biological target: Protein translocase subunit SecA (Escherichia coli (strain K12)) (UniProt P10408); assay: Assay to Identify E. coli SecA ATPase Inhibitors; assay type: functional; settings: 30 µM
# [2] = biological target: T1, Ubiquitin-activating enzyme e1, putative (Leishmania donovani (strain BPK282A1)) (UniProt E9BSI1); assay: Leishmania donovani Ubiquitin Activating Enzyme (LdE1); assay type: functional; settings: 30 µM
# T1 sequence (whole entry): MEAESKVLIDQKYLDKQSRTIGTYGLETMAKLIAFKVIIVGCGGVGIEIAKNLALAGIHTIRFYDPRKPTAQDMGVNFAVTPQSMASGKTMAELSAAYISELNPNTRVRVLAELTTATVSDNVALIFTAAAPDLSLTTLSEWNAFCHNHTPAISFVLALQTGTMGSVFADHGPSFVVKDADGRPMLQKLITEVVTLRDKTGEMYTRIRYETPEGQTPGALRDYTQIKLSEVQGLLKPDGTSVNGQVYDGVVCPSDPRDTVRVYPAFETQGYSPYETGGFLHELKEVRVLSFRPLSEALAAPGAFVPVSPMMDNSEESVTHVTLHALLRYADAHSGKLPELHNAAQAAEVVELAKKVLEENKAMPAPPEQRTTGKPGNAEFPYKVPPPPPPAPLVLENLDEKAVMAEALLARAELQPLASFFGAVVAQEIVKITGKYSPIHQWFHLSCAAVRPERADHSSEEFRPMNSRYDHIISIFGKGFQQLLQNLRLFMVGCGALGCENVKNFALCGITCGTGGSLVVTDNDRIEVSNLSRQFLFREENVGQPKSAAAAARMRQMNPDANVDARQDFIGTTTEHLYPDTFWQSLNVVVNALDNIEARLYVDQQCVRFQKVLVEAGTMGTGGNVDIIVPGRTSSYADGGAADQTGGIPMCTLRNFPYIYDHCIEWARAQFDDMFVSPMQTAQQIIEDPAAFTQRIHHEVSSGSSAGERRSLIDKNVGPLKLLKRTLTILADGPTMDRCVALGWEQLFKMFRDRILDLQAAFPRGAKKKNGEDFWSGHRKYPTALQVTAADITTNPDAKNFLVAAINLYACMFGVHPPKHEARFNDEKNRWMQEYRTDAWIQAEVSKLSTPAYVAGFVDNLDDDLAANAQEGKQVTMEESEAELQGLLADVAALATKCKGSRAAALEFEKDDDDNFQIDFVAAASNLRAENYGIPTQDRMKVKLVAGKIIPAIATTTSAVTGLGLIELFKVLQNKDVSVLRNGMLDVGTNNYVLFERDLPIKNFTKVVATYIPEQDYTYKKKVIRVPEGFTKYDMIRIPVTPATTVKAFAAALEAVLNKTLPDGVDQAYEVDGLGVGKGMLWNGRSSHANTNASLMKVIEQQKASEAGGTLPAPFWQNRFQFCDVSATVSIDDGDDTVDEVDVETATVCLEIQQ
# [3] = biological target: AMP-activated protein kinase, AMPK (Homo sapiens) (UniProt P54646+O43741+P54619+Q9UGJ0+Q9Y478+Q13131+Q9UGI9); assay: AMP-dependent Kinase enzyme assay. An in vitro enzyme assay that detects ADP turnover that is directly proportional to AMPK activity. This uses naive AMPK that is activated during the assay with MK-8722; assay type: functional; settings: 30 µM
# [4] = biological target: Sialic acid-binding Ig-like lectin 9 (Homo sapiens) (UniProt Q9Y336); assay: Hs-Siglec9 ALPHAscreen SOP 20170721; settings: 10 µM
# Trypanosoma cruzi = assay: Trypanosoma cruzi phosphomannomutase and mannose-1-phosphate guanylyltransferase assay; assay type: functional; settings: 10 µM
# [5] = biological target: T2, Arginase-2, mitochondrial (Homo sapiens) (UniProt P78540); assay: in vitro enzyme assay to detect the production of urea directly proportional to the activity of Arginase II; assay type: functional; settings: 33.3 µM; also: in the data most compounds retested in dose-response had high values
# T2 sequence (whole entry): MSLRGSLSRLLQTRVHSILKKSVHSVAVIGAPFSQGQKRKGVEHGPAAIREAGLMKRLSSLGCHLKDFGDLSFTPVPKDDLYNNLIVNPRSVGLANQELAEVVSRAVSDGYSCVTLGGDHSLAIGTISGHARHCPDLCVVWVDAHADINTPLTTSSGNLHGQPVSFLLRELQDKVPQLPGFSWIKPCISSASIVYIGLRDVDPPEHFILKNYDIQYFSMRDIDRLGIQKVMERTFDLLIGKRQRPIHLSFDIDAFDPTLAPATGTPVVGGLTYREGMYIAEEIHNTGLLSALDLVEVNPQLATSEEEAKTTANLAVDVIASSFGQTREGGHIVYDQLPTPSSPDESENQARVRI
# [6] = biological target: T3, Proteasome subunit beta (Trypanosoma cruzi) (UniProt O96673); assay: Trypanosoma cruzi proteasome chymotrypsin-like activity (TcProtChymo) assay.; also: in the data most compounds retested in dose-response had high values; assay type: functional; settings: 9.37 µM
# T3 sequence (whole entry): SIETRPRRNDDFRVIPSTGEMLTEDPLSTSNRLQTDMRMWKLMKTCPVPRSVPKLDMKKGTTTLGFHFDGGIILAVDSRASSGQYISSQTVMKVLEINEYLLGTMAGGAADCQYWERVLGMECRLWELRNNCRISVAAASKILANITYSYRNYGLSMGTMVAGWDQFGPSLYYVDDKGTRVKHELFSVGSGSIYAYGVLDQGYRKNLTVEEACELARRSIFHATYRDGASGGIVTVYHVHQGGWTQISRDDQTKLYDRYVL
# Homo sapiens = species: Homo sapiens; assay: To identify inhibition of the IFN signalling (Jak-Stat) pathway via expression of an eGFP reporter gene under the control of an IFN-stimulated response element (ISRE) containing MxA promoter.; assay type: functional; settings: 30 µM
# [7] = biological target: T4, Tyrosyl-tRNA synthetase, putative (Trypanosoma cruzi (strain CL Brener)) (UniProt Q4DSP6); assay: Trypanosoma cruzi tyrosyl tRNA synthetase (TcYRS) _High Tyrosine SOP; assay type: functional; settings: 30 µM; also: in the data most compounds retested in dose-response had high values
# T4 sequence (whole entry): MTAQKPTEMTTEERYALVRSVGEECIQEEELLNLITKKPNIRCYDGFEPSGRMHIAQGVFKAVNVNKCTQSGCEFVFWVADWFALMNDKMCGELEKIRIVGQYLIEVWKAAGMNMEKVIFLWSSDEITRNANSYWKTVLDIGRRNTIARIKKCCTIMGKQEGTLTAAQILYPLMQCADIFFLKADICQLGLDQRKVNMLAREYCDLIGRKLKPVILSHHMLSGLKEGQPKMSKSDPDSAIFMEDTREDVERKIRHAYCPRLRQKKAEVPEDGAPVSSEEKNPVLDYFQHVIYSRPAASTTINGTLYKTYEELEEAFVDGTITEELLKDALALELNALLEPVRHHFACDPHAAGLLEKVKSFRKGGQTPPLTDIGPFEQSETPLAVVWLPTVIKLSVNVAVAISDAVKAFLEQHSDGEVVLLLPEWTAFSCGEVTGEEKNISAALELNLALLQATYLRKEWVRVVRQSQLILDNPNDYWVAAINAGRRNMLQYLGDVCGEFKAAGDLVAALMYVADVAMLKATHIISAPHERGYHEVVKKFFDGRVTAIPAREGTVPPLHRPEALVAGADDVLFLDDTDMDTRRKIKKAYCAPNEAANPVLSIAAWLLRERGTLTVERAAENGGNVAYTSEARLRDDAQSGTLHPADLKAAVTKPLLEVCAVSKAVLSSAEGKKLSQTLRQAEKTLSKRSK
# [8] = biological target: T4, Tyrosyl-tRNA synthetase, putative (Trypanosoma cruzi (strain CL Brener)); assay: Trypanosoma cruzi tyrosyl tRNA synthetase (TcYRS) SOP; assay type: functional; settings: 30 µM
# [9] = biological target: Chromo domain-containing protein 1 (Saccharomyces cerevisiae (strain ATCC 204508 / S288c) (Baker's yeast)) (UniProt P32657); assay: ScCHD-1 Enzyme Inhibition Assay; assay type: functional; settings: 30 µM; also: in the data most compounds retested in dose-response had high values
# Chain of Chromo domain-containing protein 1 (Saccharomyces cerevisiae (strain ATCC 204508 / S288c) (Baker's yeast)) (P32657 whole entry, the tested form may be a part): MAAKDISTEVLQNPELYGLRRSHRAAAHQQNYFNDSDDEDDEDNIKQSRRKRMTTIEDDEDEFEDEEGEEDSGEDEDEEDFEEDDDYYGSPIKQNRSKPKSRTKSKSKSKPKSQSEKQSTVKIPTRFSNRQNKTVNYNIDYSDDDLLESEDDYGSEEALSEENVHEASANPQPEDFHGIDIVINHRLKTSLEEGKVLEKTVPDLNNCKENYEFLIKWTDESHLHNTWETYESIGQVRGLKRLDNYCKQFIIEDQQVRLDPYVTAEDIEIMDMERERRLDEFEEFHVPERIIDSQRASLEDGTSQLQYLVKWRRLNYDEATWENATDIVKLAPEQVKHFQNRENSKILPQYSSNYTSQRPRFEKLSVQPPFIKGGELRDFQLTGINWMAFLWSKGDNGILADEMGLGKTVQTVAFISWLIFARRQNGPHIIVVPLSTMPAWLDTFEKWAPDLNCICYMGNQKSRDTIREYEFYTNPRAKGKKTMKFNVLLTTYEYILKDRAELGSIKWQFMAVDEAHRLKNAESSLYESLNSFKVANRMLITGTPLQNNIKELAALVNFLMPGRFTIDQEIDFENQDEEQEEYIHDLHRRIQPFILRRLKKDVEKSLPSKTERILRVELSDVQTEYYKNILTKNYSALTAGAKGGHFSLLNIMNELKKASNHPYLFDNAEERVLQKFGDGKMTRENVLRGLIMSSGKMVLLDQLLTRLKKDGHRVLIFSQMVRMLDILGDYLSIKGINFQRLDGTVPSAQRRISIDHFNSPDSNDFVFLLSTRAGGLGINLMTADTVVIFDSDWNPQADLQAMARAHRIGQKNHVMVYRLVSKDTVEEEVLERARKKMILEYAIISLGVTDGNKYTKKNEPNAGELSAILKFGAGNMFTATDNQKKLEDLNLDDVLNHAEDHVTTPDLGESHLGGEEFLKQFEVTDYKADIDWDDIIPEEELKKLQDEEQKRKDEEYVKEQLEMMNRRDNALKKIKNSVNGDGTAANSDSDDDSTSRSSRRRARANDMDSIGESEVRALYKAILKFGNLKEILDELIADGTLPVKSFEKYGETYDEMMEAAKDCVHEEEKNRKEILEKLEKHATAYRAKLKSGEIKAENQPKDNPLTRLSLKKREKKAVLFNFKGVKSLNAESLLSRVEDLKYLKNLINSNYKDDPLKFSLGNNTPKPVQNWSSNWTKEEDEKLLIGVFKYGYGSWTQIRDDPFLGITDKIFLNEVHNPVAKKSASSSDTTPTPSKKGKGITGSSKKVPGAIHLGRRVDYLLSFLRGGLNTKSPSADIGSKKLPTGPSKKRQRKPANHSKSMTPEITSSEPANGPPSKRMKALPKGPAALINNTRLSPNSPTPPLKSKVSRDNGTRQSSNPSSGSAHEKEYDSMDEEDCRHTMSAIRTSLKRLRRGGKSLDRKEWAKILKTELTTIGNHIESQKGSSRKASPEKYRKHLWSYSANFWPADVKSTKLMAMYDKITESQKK
# Chain of Protein translocase subunit SecA (Escherichia coli (strain K12)) (P10408 whole entry): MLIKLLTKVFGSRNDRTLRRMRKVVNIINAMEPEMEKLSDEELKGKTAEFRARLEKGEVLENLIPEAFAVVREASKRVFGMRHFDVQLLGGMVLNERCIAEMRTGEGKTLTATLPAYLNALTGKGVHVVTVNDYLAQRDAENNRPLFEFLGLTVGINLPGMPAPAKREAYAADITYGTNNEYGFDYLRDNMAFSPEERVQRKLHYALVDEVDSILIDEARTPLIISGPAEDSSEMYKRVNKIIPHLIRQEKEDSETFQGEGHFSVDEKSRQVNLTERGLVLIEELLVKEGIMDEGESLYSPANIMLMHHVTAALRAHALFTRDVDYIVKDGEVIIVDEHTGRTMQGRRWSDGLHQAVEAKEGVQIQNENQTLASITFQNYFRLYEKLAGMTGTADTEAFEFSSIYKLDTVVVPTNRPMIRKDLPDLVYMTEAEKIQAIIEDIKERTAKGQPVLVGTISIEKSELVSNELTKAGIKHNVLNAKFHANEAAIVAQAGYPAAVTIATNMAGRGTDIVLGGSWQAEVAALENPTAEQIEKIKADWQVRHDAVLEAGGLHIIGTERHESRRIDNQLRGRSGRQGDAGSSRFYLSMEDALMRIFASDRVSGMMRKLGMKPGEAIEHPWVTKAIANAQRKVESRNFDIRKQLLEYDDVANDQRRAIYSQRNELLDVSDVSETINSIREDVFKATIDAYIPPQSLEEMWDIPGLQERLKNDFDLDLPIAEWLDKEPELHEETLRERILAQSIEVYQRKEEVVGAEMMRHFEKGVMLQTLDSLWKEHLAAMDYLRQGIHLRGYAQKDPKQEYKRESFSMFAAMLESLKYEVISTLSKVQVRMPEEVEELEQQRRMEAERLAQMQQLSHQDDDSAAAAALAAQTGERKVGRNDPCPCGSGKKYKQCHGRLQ
# Chain of Sialic acid-binding Ig-like lectin 9 (Homo sapiens) (Q9Y336 whole entry): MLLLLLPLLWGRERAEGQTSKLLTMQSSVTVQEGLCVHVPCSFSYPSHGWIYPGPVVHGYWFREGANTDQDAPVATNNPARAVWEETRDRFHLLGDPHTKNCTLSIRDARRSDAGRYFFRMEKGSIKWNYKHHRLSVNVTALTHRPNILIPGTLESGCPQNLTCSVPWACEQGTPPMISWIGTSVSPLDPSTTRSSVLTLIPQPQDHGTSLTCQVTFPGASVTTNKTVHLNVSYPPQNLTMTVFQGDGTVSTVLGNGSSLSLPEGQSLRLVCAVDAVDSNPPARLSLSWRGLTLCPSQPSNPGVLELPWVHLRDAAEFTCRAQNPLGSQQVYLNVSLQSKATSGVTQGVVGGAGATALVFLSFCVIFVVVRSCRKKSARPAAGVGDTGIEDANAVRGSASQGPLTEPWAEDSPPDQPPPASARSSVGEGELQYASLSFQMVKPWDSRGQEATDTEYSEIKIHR
Structure (SMILES),Percent Effect [1] [%],Percent Effect [2] [%],Percent Effect [3] [%],Percent Effect [4] [%],Percent Effect (Trypanosoma cruzi) [%],Percent Effect [5] [%],Percent Effect [6] [%],Percent Effect (Homo sapiens) [%],Percent Effect [7] [%],Percent Effect [8] [%],Percent Effect [9] [%]
CC(C)(C)c1n[nH]c(C2CN(C(=O)c3csnn3)CCO2)n1 (stereo not drawn),-8.03,18.4,-1.35,7.53,7.5,1.18,2.4,6.98,6.38,15.6,-19.5
CCc1nc(N)sc1C(=O)N1CCCC(CCc2ccccc2C)C1 (stereo not drawn),-4.6,5.41,-6.81,34.1,4.59,-0.744,10.6,34.9,9.68,18.5,-1.19
c1cnc(-c2nc(CNCCn3cccn3)cs2)nc1,-0.355,-2.63,7.92,-0.779,-1.5,-2.68,7.18,9.32,-0.49,-4.88,-6.78
Cn1ccnc1-c1cccc(NC(=O)NCCN2CCOCC2)c1,-4.99,15.3,-5.8,16.5,4.57,16.3,10.9,9.44,5.26,10.3,-4.33
N#Cc1cccc(CS(=O)(=O)NCC(O)Cc2ccccc2)c1 (stereo not drawn),-4.15,-2.67,0.717,0.263,0.682,-3.12,1.4,6.52,0.546,3.7,1.24
Cc1ccc(-c2nnc(CN3CCOC(Cn4cccn4)C3)o2)cc1 (stereo not drawn),-4.11,10.1,-1.13,4.66,0.661,3.42,7.45,4.27,2.46,11.4,-5.6
CC(C)C(=O)N1CCC(c2nc(O)cc(-c3ccncc3)n2)CC1,-5,25.7,5.51,-2.98,3.16,-2.09,10.9,14.4,5.38,11.7,-14.2
O=C(c1ccc[nH]1)N1CCCC(c2cc(C(F)(F)F)[nH]n2)C1 (stereo not drawn),-5.38,-10.5,1.16,17.4,-4.39,-1.08,-0.0846,35.6,3.45,6.17,-3.1
